Compounds with a hit are over-represented: about 7.3% of the library has one in this group of screens.
uPA generation: qHTS for Inhibitors of Cell Surface uPA Generation; cell surface uPA generation assay, qHTS; Potency, µM (series often up to 38.3 µM), without a hit: at the highest dose activity change, negative = inhibition, hits mostly inhibitors; 330,000 compounds, 0.31% hits; AID 540303, 2011; active = well fitted inhibition curve with a large enough effect; inconclusive = small, poorly fitted or top-dose-only effect; inactive = no such curve, though single readings can be large or run the other way; tested in mouse RAW 264.7 cells; note: % is set by controls: 0 for no effect and ±100 for the full control effect; nearly all actives have a fitted effect of over 55% in size
SMN2 splice enh: qHTS Assay for Enhancers of SMN2 Splice Variant Expression | HEK293 SMN2-luciferase splicing reporter, luminescence, 30-36 h | Potency, µM (highest dose often 46.1 µM), inactives show at the top dose activity change, positive = activation, hits mostly activators | 210,000 compounds, 2.8% hits | AID 1458, 2008; note: % of control where 0% means no effect; nearly all actives have a fitted effect of over 55% in size
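HEK293 cells carry an SMN2 […]–luciferase reporter in which exon 7 inclusion puts luciferase in frame. Cells were plated 10-12 h before compound addition, then incubated 30-36 h at 37C. ONE-Glo luminescence was read; sodium butyrate at 4.5 mM final served as control.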
NPC1 prom act: qHTS Assay for NPC1 Promoter Activators. 320,000 compounds, 2.4% hits. AID 485313, 2010. Huh7 NPC1 promoter luciferase reporter, 24 h. Potency, µM (highest dose often 9.22 µM), for the others: at the top dose activation, most hits filed as activators; note: % of control where 0% means no effect; nearly all actives have a fitted effect of over 60% in size
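Quantitative HTS used a cell-based reporter: Huh7 cells stably bearing the NPC1 promoter upstream of luciferase were treated with compounds for 24 h, and promoter activation was read as luminescence.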
ELG1 genotox: qHTS screen for small molecules that induce genotoxicity in human embryonic kidney (HEK293T) cells expressing luciferase-tagged ELG1; Potency, µM (doses to about 46 µM), for the others: at the top dose activity change, positive = activation, usual class: activators; 330,000 compounds, 1.3% hits; HEK293T ELG1-luciferase reporter, luminescence, 16 h; AID 504466, 2011; note: % of control where 0% means no effect; nearly all actives have a fitted effect of over 60% in size
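After overnight (16 hr) compound treatment at 37 °C, ELG1-luciferase HEK293T cells were lysed with ONE-Glo; luminescence quantified 30 min later at room temperature.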
Rab9 prom act: qHTS Assay for Rab9 Promoter Activators; 320,000 compounds, 2.8% hits; Potency, µM (doses to about 9.22 µM), inactives show at the top dose activation, negative = inhibition, usual class: activators; Huh7 Rab9 promoter-luciferase reporter, luminescence, 24 h; note: % of control where 0% means no effect; nearly all actives have a fitted effect of over 60% in size
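Huh7 reporter line, Rab9 promoter upstream of luciferase. Compound exposure 24 h at 37 °C in reduced-serum medium with 10% FBS. Read-out: luminescence.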
FLuc modulator: qHTS profiling assay for firefly luciferase inhibitor/activator using purifed enzyme and Km concentrations of substrates (counterscreen for miR-21 project); AID 588342, 2011; 360,000 compounds, 6.9% hits; purified FLuc, Km substrates, luminescence inhibition; Potency, µM (doses to about 57.5 µM), for inactives: at the top dose activity change, negative = inhibition, hits mostly inhibitors;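 note: plate controls were vehicle for no effect and reference inhibitor for full effect; nearly all actives have a fitted effect of over 55% in size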
Target sequence (P08659 whole entry, looked up): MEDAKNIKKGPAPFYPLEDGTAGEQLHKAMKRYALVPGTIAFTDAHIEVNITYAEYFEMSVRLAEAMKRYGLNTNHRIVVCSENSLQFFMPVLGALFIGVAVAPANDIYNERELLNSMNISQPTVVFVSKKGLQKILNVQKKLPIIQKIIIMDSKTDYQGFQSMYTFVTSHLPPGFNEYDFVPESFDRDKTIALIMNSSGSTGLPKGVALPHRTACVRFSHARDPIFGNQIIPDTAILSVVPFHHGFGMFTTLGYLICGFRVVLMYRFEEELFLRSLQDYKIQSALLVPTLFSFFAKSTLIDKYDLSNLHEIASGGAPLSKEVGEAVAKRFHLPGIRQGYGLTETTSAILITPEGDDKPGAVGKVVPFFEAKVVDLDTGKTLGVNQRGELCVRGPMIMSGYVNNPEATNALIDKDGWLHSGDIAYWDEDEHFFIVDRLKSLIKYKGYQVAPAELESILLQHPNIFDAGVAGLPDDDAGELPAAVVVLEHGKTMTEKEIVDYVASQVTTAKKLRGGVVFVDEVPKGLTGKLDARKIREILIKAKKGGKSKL
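Purified P. pyralis luciferase (10nM final) with 10uM D-luciferin and 10uM ATP (Km levels) in 50mM Tris acetate pH 7.5, 10mM Mg acetate, 0.01% Tween-20, 0.05% BSA; qHTS 6-point titration, ~60 µM downward; luminescence read.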
* marks the source's active call; other numbers are inactive results. Unless noted, calls come from the whole dose curve; as a rule, active = well fitted curve in the direction sought with a large enough effect; inconclusive = small, poorly fitted or top-dose-only effect, or another doubt; inactive = no such curve, though single readings can be large; an effect the other way counts as inactive or inconclusive. Potency is the fitted concentration of half-maximal effect.

How did c1ccc(Cc2nnc(-c3ccccc3)o2)cc1 do in these assays?
uPA generation: -3%; SMN2 splice enh: inconclusive; NPC1 prom act: inconclusive; ELG1 genotox: 3.3µM*; Rab9 prom act: inconclusive; FLuc modulator: 24µM*

How did CCOC(=O)C1CCCN(C2=NC(=O)/C(=C/c3ccc(OC)cc3OC)S2)C1 (configuration not stated) do in these assays?
uPA generation: 0%; NPC1 prom act: -4%; ELG1 genotox: -3%; Rab9 prom act: -6%; FLuc modulator: inconclusive

What do the screens show for `CC(=O)c1c(C)[nH]c(C(=O)Nc2ccc(C)c(C)c2)c1C`?
uPA generation: -2%; NPC1 prom act: inconclusive; ELG1 genotox: 10µM*; Rab9 prom act: 1.4µM*; FLuc modulator: 11µM*

What do the screens show for `Cc1c(CCC(=O)N[C@@H](C)C(=O)O)c(=O)oc2cc3oc4c(c3cc12)CCCC4`?
uPA generation: -12%; NPC1 prom act: -3%; ELG1 genotox: 5%; Rab9 prom act: -6%; FLuc modulator: 11µM*

How did Cn1nnc2cc(C(=O)Nc3ccc(Cl)cc3)ccc21 do in these assays?
uPA generation: -5%; SMN2 splice enh: 18%; NPC1 prom act: inconclusive; ELG1 genotox: inconclusive; Rab9 prom act: 3.5µM*; FLuc modulator: -14%

Results for Nc1nc(SCc2ccccc2)[nH]c(=O)c1-c1ccccc1 ?
uPA generation: -1%; SMN2 splice enh: 13µM*; NPC1 prom act: inconclusive; ELG1 genotox: 12µM*; Rab9 prom act: inconclusive; FLuc modulator: 19µM*

Results for CN1CCC(=NOc2ccc([N+](=O)[O-])cc2)CC1 ?
uPA generation: 1%; NPC1 prom act: 1.8µM*; ELG1 genotox: inconclusive; Rab9 prom act: 1.6µM*; FLuc modulator: inconclusive

Results for Cc1cc(Nc2ccc(C)c(C)c2)n2cnnc2n1 ?
SMN2 splice enh: 1%; FLuc modulator: -14%

How did C(=N\Nc1nncc2ccccc12)/c1ccccc1 do in these assays?
uPA generation: -17%; NPC1 prom act: 1.1µM*; ELG1 genotox: inconclusive; Rab9 prom act: 1.4µM*; FLuc modulator: 0.54µM*

How did CNC(=O)COc1ccc(Nc2nnc(-c3ccc(C)c(S(=O)(=O)NC(C)(C)C)c3)c3ccccc23)cc1 do in these assays?
SMN2 splice enh: -33%; FLuc modulator: 15µM*

How did CO[C@]12CC(COC(=O)c3cncc(Br)c3)CN(C)[C@@H]1Cc1cn(C)c3cccc2c13 (some centres not stated) do in these assays?
SMN2 splice enh: -11%

Results for CCc1ccc(OCC(=O)O/N=C(\N)c2ccncc2)c(Br)c1 ?
uPA generation: -10%; NPC1 prom act: 3.2µM*; ELG1 genotox: inconclusive; Rab9 prom act: 2µM*; FLuc modulator: 7.6µM*

What do the screens show for `COc1ccc(S(N)(=O)=O)cc1C(=O)OCCCOc1ccc(F)cc1`?
uPA generation: -2%; NPC1 prom act: -4%; ELG1 genotox: -5%; Rab9 prom act: -9%; FLuc modulator: -1%

Results for COc1ccc(NC(=O)COc2ccc(C)cc2)c([N+](=O)[O-])c1 ?
uPA generation: 4%; SMN2 splice enh: 0%; NPC1 prom act: 2.8µM*; ELG1 genotox: 21µM*; Rab9 prom act: inconclusive; FLuc modulator: inconclusive

How did O=C(CC(SCCO)c1ccc2c(c1)OCO2)c1cccs1 (configuration not stated) do in these assays?
uPA generation: -25%; SMN2 splice enh: 24%; NPC1 prom act: inconclusive; ELG1 genotox: inconclusive; Rab9 prom act: 4µM*; FLuc modulator: 13µM*

How did CCCCNC(=O)CCCn1c(=O)c2ccccc2n(CC(=O)Nc2ccccc2OCC)c1=O do in these assays?
SMN2 splice enh: -6%; FLuc modulator: 2%

How did COc1ccc(S(=O)(=O)c2nnn(-c3cccc(Cl)c3)c2N)cc1 do in these assays?
uPA generation: 9%; SMN2 splice enh: -31%; NPC1 prom act: 0%; ELG1 genotox: -4%; Rab9 prom act: 2%; FLuc modulator: -2%

What do the screens show for `O=C(COc1ccccc1)OCC(=O)c1c[nH]c2ccccc12`?
uPA generation: 6%; NPC1 prom act: 4%; ELG1 genotox: 0%; Rab9 prom act: 8%; FLuc modulator: inconclusive

How did CCOCc1nnc(NC(=O)c2cccs2)s1 do in these assays?
uPA generation: 2%; SMN2 splice enh: 14%; NPC1 prom act: 0%; ELG1 genotox: 1%; Rab9 prom act: -1%; FLuc modulator: -13%

How did Cc1cc(S(=O)(=O)Nc2cc3c(cc2NCc2ccccc2)n(C)c(=O)n3C)ccc1F do in these assays?
SMN2 splice enh: 10µM*; FLuc modulator: 24µM*

Results for O=S(=O)(NCc1cc(-c2ccccc2Cl)no1)c1ccccc1 ?
uPA generation: -5%; SMN2 splice enh: -14%; NPC1 prom act: 1%; ELG1 genotox: 0%; Rab9 prom act: 0%; FLuc modulator: -1%

What do the screens show for `CN(C(=O)COC(=O)CN1C(=O)C2CC=CCC2C1=O)c1ccccc1` (configuration not stated)?
uPA generation: 2%; NPC1 prom act: 1%; ELG1 genotox: -1%; Rab9 prom act: -6%; FLuc modulator: 4%

What do the screens show for `COC(=O)N[C@@H](/C=C/c1ccccc1)[C@@H](C)[N+](=O)[O-]`?
SMN2 splice enh: 12%

How did CC(=O)c1cccc(NC(=O)CN2C(=O)CCc3cc(S(=O)(=O)N4CCCCC4)ccc32)c1 do in these assays?
FLuc modulator: -5%

How did COC(=O)c1sc(NC(=O)COc2ccccc2)nc1C do in these assays?
uPA generation: 4%; SMN2 splice enh: 8%; NPC1 prom act: inconclusive; ELG1 genotox: 18µM*; Rab9 prom act: inconclusive; FLuc modulator: 17µM*

Results for COc1ccc(-c2csc(-c3ccc(O)cc3)n2)cc1 ?
uPA generation: -12%; NPC1 prom act: -21%; ELG1 genotox: inconclusive; Rab9 prom act: 2%; FLuc modulator: 9.5µM*

How did O=C(CSC1=Nc2ccccc2C2=NC(Cc3ccccc3)C(=O)N12)Nc1cccc(Cl)c1 (configuration not stated) do in these assays?
FLuc modulator: 1%
